In PubChem BioAssay (NCATS):
Results filed as inconclusive are left out. A number with no mark means an inactive call. Activity calls are given as the source filed them. Calls come from the whole dose curve; as a rule, active = well fitted inhibition curve with a large enough effect; inconclusive = small, poorly fitted or top-dose-only effect; inactive = flat fitted curve, though single readings scatter. Where a SMILES comes first, the peptide text is derived from it. Bridges are numbered along the chain shown (N, C = ends). [ ]: non-standard residue; d: D form. hArg = N=C(N)NCCCC[C@H](N)C(=O)O; Mpa = O=C(O)CCS

Tested on: MKL-2
Experiment: qHTS assay to identify novel small-molecules to repurpose for Merkel cell carcinoma treatment (AID 1296009); note: nearly all actives have a fitted effect of over 60% in size
Settings: MCC and control cell lines, CellTiter-Glo viability, 72 h; series mostly up to 46 µM; activity change, negative = cytotoxicity: at the top concentration
Outline: (§1)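 Cells exposed to NPC (8-point) and MIPE (11-point) compound dilutions for 72 hr at 37 degree celsius; viability read by CellTiter-Glo luminescence, normalized to no-cell and DMSO in-plate controls.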
% is set by controls: 0 for no effect and ±100 for the full control effect.

| SMILES | activity change, negative = cytotoxicity |
| --- | --- |
| NC(=O)[C@@H]1CSSCCC(=O)N[C@@H](CCCCN=C(N)N)C(=O)NCC(=O)N[C@@H](CC(=O)O)C(=O)N[C@@H](Cc2c[nH]c3ccccc23)C(=O)N2CCC[C@H]2C(=O)N1 ([Mpa][hArg]GDWPC-NH2; disulfide 1-7) | -11.4% |
| Cc1ccc(C(C)C)c(O)c1 | 2.57% |
| COc1ccc(-c2cc(=O)c3c(O)cc(O[C@@H]4O[C@H](CO[C@@H]5O[C@@H](C)[C@H](O)[C@@H](O)[C@H]5O)[C@@H](O)[C@H](O)[C@H]4O)cc3o2)cc1O | 28.9% |
| CC[N+](C)(CC)CCOC(=O)C1c2ccccc2Oc2ccccc21 | 1.47% |
| COc1ccccc1Oc1c(NS(=O)(=O)c2ccc(C(C)(C)C)cc2)nc(-c2ncccn2)nc1OCCO | -18.4% |
| Cc1cc(C)c(NC(=O)CN(CC(=O)O)CC(=O)O)c(C)c1Br | 8.46% |
| Cc1ccc(S(=O)(=O)NC(=O)NC2CCCCCCC2)cc1 | 2.47% |
| C/C=C1\[C@H]2C=C(C)C[C@]1(N)c1ccc(=O)[nH]c1C2 | 22.1% |
| C1CCN2C[C@@H]3C[C@@H](CN4CCCC[C@@H]34)[C@H]2C1 | 11.1% |
| CCCNC(C)(C)COC(=O)c1ccccc1 | 12.6% |
| C[C@@H]1CCC[C@H](C)N1 | 10.3% |
| Cn1cc(C(=O)[C@@H]2CCc3nc[nH]c3C2)c2ccccc21 | 5.63% |
| CCOC(=O)[C@H](CCc1ccccc1)N[C@@H](C)C(=O)N1CCC[C@H]1C(=O)O | -21% |
| c1ccc2[nH]ccc2c1 | 10.1% |
| NS(=O)(=O)c1ccc(C(=O)O)cc1 | 0.743% |
| O=C(Cn1ccnc1[N+](=O)[O-])NCc1ccccc1 | 0.634% |
| O=c1[nH]cnc2nc[nH]c12 | 19.2% |
| O[C@@H]1CO[C@H]2[C@@H]1OC[C@@H]2O | 6.05% |
| Cc1cc(OI)c(C(C)C)cc1-c1cc(C(C)C)c(OI)cc1C | 2.72% |

| SMILES | activity change, negative = cytotoxicity |
| --- | --- |
| CC(=O)N[C@H]1[C@H]([C@H](O)[C@H](O)CO)OC(C(=O)O)=C[C@@H]1N=C(N)N | 7.17% |
| CC1(C)S[C@@H]2[C@H](NC(=O)C(C(=O)O)c3ccccc3)C(=O)N2[C@H]1C(=O)O (stereo not given in full) | 12.2% |
| CC(=O)NS(=O)(=O)c1ccc(N)cc1 | 3.71% |
| C=CCNC(N)=S | 13.6% |
| CC(=O)[C@@]1(O)CC[C@H]2[C@@H]3C[C@H](C)C4=CC(=O)C=C[C@]4(C)[C@@]3(F)[C@@H](O)C[C@@]21C | 17.4% |
| OCCN1C[C@H](O)[C@@H](O)[C@H](O)[C@H]1CO | 22.7% |
| NC(N)=NCCN1CCCCCCC1 | 3.8% [at 0.597 µM] |
| O=C1c2cccc(O)c2C(=O)c2c(O)cccc21 | 10.7% |
| NNC(=O)CP(=O)(c1ccccc1)c1ccccc1 | -4.37% |
| C[C@@H](c1ncncc1F)C(O)(Cn1cncn1)c1ccc(F)cc1F (stereo not given in full) | 15.3% |
| Nc1ccncc1N | 6.67% |
| Cc1ccc(S(=O)(=O)NC(=O)NC2CCCCC2)cc1 | -4.21% |
| Cc1cc(-n2nc3ccc(Cl)cc3n2)c(O)c(C(C)(C)C)c1 | 9.29% |
| CN/C(=C\[N+](=O)[O-])NCCSCc1csc(CN(C)C)n1 | 4.46% |
| CCN1CC(CCN2CCOCC2)C(c2ccccc2)(c2ccccc2)C1=O (stereo not given) | 19% |
| O=C(/C=C/c1ccc(O)c(O)c1)O[C@@H]1C[C@@](OC(=O)/C=C/c2ccc(O)c(O)c2)(C(=O)O)C[C@@H](O)[C@@H]1O | 8.29% |
| CCOC(=O)c1cccnc1 | 12.6% |
| CC[C@H](C)[C@H](N)C(=O)O | 25.1% |
| O=C1c2ccccc2C(=O)C1c1ccc(Br)cc1 | 22.3% |

Tested on: NIH3T3
Experiment: as above
Settings: MCC and control cell lines, CellTiter-Glo viability, 72 h; at 44.8 µM (top of the series) unless noted
Outline: as §1

| SMILES | outcome |
| --- | --- |
| COc1ccccc1Oc1c(NS(=O)(=O)c2ccc(C(C)(C)C)cc2)nc(-c2ncccn2)nc1OCCO | inactive |
| CCOC(=O)[C@H](CCc1ccccc1)N[C@@H](C)C(=O)N1CCC[C@H]1C(=O)O | inactive |
| c1ccc2[nH]ccc2c1 | inactive |
| CC(=O)N[C@H]1[C@H]([C@H](O)[C@H](O)CO)OC(C(=O)O)=C[C@@H]1N=C(N)N | inactive |

Tested on: UISO
Experiment: as above
Settings: MCC and control cell lines, CellTiter-Glo viability, 72 h; series mostly up to 46 µM; activity change, negative = cytotoxicity: at the top concentration
Outline: as §1

| SMILES | activity change, negative = cytotoxicity |
| --- | --- |
| NC(=O)[C@@H]1CSSCCC(=O)N[C@@H](CCCCN=C(N)N)C(=O)NCC(=O)N[C@@H](CC(=O)O)C(=O)N[C@@H](Cc2c[nH]c3ccccc23)C(=O)N2CCC[C@H]2C(=O)N1 ([Mpa][hArg]GDWPC-NH2; disulfide 1-7) | -15.2% |
| Cc1ccc(C(C)C)c(O)c1 | 5.11% |
| COc1ccc(-c2cc(=O)c3c(O)cc(O[C@@H]4O[C@H](CO[C@@H]5O[C@@H](C)[C@H](O)[C@@H](O)[C@H]5O)[C@@H](O)[C@H](O)[C@H]4O)cc3o2)cc1O | -4.5% |
| CC[N+](C)(CC)CCOC(=O)C1c2ccccc2Oc2ccccc21 | 5.86% |
| COc1ccccc1Oc1c(NS(=O)(=O)c2ccc(C(C)(C)C)cc2)nc(-c2ncccn2)nc1OCCO | 2.43% |
| Cc1cc(C)c(NC(=O)CN(CC(=O)O)CC(=O)O)c(C)c1Br | 11.4% |
| Cc1ccc(S(=O)(=O)NC(=O)NC2CCCCCCC2)cc1 | 15.7% |
| C/C=C1\[C@H]2C=C(C)C[C@]1(N)c1ccc(=O)[nH]c1C2 | 13% |
| C1CCN2C[C@@H]3C[C@@H](CN4CCCC[C@@H]34)[C@H]2C1 | 13% |
| CCCNC(C)(C)COC(=O)c1ccccc1 | -8.86% |
| C[C@@H]1CCC[C@H](C)N1 | 8.68% |
| Cn1cc(C(=O)[C@@H]2CCc3nc[nH]c3C2)c2ccccc21 | -18% |
| CCOC(=O)[C@H](CCc1ccccc1)N[C@@H](C)C(=O)N1CCC[C@H]1C(=O)O | 3.57% |
| c1ccc2[nH]ccc2c1 | -14.1% |
| NS(=O)(=O)c1ccc(C(=O)O)cc1 | 27.8% |
| O=C(Cn1ccnc1[N+](=O)[O-])NCc1ccccc1 | 4.82% |
| O=c1[nH]cnc2nc[nH]c12 | 37.6% |
| O[C@@H]1CO[C@H]2[C@@H]1OC[C@@H]2O | -1.11% |
| Cc1cc(OI)c(C(C)C)cc1-c1cc(C(C)C)c(OI)cc1C | 2.26% |

| SMILES | activity change, negative = cytotoxicity |
| --- | --- |
| CC(=O)N[C@H]1[C@H]([C@H](O)[C@H](O)CO)OC(C(=O)O)=C[C@@H]1N=C(N)N | -2.31% |
| CC1(C)S[C@@H]2[C@H](NC(=O)C(C(=O)O)c3ccccc3)C(=O)N2[C@H]1C(=O)O (stereo not given in full) | 30% |
| CC(=O)NS(=O)(=O)c1ccc(N)cc1 | -8.43% |
| C=CCNC(N)=S | -5.08% |
| CC(=O)[C@@]1(O)CC[C@H]2[C@@H]3C[C@H](C)C4=CC(=O)C=C[C@]4(C)[C@@]3(F)[C@@H](O)C[C@@]21C | 26% |
| OCCN1C[C@H](O)[C@@H](O)[C@H](O)[C@H]1CO | 14.8% |
| NC(N)=NCCN1CCCCCCC1 | 18% [at 0.597 µM] |
| O=C1c2cccc(O)c2C(=O)c2c(O)cccc21 | 9.38% |
| NNC(=O)CP(=O)(c1ccccc1)c1ccccc1 | 23.5% |
| C[C@@H](c1ncncc1F)C(O)(Cn1cncn1)c1ccc(F)cc1F (stereo not given in full) | 24.1% |
| Nc1ccncc1N | -0.986% |
| Cc1ccc(S(=O)(=O)NC(=O)NC2CCCCC2)cc1 | 5.34% |
| Cc1cc(-n2nc3ccc(Cl)cc3n2)c(O)c(C(C)(C)C)c1 | 16% |
| CN/C(=C\[N+](=O)[O-])NCCSCc1csc(CN(C)C)n1 | 15.4% |
| CCN1CC(CCN2CCOCC2)C(c2ccccc2)(c2ccccc2)C1=O (stereo not given) | -8.03% |
| O=C(/C=C/c1ccc(O)c(O)c1)O[C@@H]1C[C@@](OC(=O)/C=C/c2ccc(O)c(O)c2)(C(=O)O)C[C@@H](O)[C@@H]1O | 22.2% |
| CCOC(=O)c1cccnc1 | 7.32% |
| CC[C@H](C)[C@H](N)C(=O)O | 20.8% |
| O=C1c2ccccc2C(=O)C1c1ccc(Br)cc1 | -6.39% |
